One molecule from PubChem BioAssay AID540332 (The Scripps Research Institute Molecular Screening Center, 2011) can be followed below.

A number with no mark means an inactive call. No rule for the calls is given here.

The subject of the experiment is Imidazoline I2. Put plainly: selectivity profile across receptors and CYP450s – biochemical, Ricerca HitProfilingScreen, CYP450, set 2, selectivity assay for S1P4 agonist project, profiling panel (AID 540332). The following applies: Central; at 30 µM; active compounds read high.

Take `COCCN=C1S/C(=C\c2cc(C)n(-c3ccc(F)cc3F)c2C)C(=O)N1C`: the inhibition was 2%.

What is called inhibition is the share of the control response that was lost under treatment.
